Experimental data taken from PubChem BioAssay AID588342 (National Center for Advancing Translational Sciences (NCATS), 2011).
Screen size: about 360,000 compounds; about 25,000 (6.9%) were called active. Where a call stands in place of a potency, no number is given. About 9% were inconclusive and are not listed. This is one part of a sample in which actives are shown more often than they occur. The call rests on the fitted dose curve; in most records, active means well fitted inhibition curve with a large enough effect; inconclusive means small, poorly fitted or top-dose-only effect; inactive means flat fitted curve, though single readings scatter.
Further: nearly all actives have a fitted effect of over 55% in size.

Each molecule was assayed against Luciferin 4-monooxygenase (Photinus pyralis) (UniProt P08659) (assay: qHTS profiling assay for firefly luciferase inhibitor/activator using purifed enzyme and Km concentrations of substrates (counterscreen for miR-21 project)). Conditions: purified FLuc, luminescence inhibition; series mostly up to 57.5 µM.
Sequence of Luciferin 4-monooxygenase (Photinus pyralis) (P08659 whole entry, looked up): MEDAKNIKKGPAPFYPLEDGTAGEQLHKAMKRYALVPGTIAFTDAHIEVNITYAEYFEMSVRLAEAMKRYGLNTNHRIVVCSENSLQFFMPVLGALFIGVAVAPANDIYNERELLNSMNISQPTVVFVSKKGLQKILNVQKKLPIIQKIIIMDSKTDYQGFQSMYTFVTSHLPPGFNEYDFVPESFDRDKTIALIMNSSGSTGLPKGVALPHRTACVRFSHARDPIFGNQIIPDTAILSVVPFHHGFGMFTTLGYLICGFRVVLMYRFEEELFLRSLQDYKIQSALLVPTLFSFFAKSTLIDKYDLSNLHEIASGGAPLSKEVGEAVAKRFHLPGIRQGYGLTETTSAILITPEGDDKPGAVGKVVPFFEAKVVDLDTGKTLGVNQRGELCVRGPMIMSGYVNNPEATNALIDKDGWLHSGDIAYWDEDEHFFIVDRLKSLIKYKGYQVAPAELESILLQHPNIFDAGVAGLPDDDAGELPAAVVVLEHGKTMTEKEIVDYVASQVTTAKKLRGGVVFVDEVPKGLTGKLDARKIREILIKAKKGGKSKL
Excerpt: MLPCN Grant: 1 R21 NS059478-01 (miR-21 grant) Assay Provider: NCGC NCGC Assay Overview: Firefly (Photinus pyralis) luciferase is one of the most commonly used transcriptional reporters for a number of reasons. It is considered one of the more dynamically responsive reporters -that is, responsive to changes in reporter transcription - as it requires no post-translational modifications and is enzymatically active directly after protein synthesis (Wood, 1998). Additionally, the half-life of the luciferase protein is short relative to other reporter-gene products (Wood, 1995). Whereas reporters with long half-lives potentially allow for increased signal due to accumulation of reporter-gene product, once accumulated in the cell, dynamic changes in reporter-gene expression may be difficult to detect(Fan and Wood, 2007; Almond et al., 2004). It has been shown that wild-type P. pyralis luciferase has a half-life of approximately […] hours in mammalian cells (Thompson et al., 1991). Firefly luciferase reporter-gene assays are also generally considered one of the most sensitive assay types (Wood, 1995; Wood, 1998). Although light produced in a bioluminescence reaction is of lower intensity than that produced during fluorescence emission, this is offset by little to no background light inherent to luminescent assays. Thus the luciferase reporter can be expressed at much lower levels than fluorescent proteins while still providing robust signal. # However, it was initially observed, in 1991, by Thompson et al., that compounds that resemble the substrates of firefly luciferase (FLuc) can act as competitive inhibitors of the enzyme, and that these compounds, upon interaction with luciferase in the cell, can actually stabilize the protein and increase its half-life. Accumulated intracellular FLuc protein can be measured as an increase in luminescence signal, upon addition of detection reagents (which contain high concentrations of FLuc substrates) commonly used in high-throughput screening. In cell-based reporter gene assays that use FLuc as the reporter gene to quantitate the potential influence of a given compound against the target biology, this apparent increase in luminescence can mistakenly be interpreted as identification of a compound that is active against the target of interest. This is the case for the miR-21 FLuc reporter gene assay used to identify inhibitors of the miR-21 pathway (PubChem AID 2289) - compounds of interest will inhibit miR-21 biogenesis/expression or activity, and are identified by causing an increase in luminescence, due to increased FLuc translation. However, FLuc inhibitory compounds that stabilize the FLuc protein will give an identical read-out, making it difficult to distinguish compounds that are active against the target from those active against FLuc. Previous profiling work to determine the prevalence of compounds that affect FLuc enzymatic activity (PubChem AID 411) identified that ~3% of the MLSMR library (then at ~72K) inhibited FLuc. […] Since the MLSMR had grown to ~350K compounds, and since it was expected that a significant percentage of compounds found active in the miR-21 FLuc assay would be FLuc inhibitors, the library was screened for activity against FLuc using a biochemical assay of purified FLuc and KM concentrations of FLuc substrates (D-luciferin and ATP).
NCGC Assay Protocol Summary: Reagents: 50mM Tris acetate, pH 7.5; 10mM Mg acetate; 10uM D-luciferin (Sigma #L9504); 10uM ATP; 0.01% Tween-20; 0.05% BSA; 10nM P. pyralis luciferase (Sigma #L9506) Control compounds used were two known firefly luciferase inhibitors (compounds (2) and (5) in Auld et al., 2010), and DMSO. […]
In the case of `NC(=O)Cc1ccc2c(c1)[nH]c1ccccc12`, the Potency is reported as “inactive”. `Cc1c(Cl)cccc1NC(=O)NCCCN1CCCC1=O` was tested, and the Potency was “inactive”. For `CC(=O)c1cccc(NC(=O)CSc2nc3c(c(=O)[nH]2)CCC3)c1`, the Potency was “inactive”. For `Cc1ccc(-c2nc(Cn3c(=O)cc(-c4ccccc4)c4c(C)nn(C)c43)c(C)o2)cc1`, the Potency was “inactive”. For `CCOC(=O)C1=C(c2ccccc2)Nc2ncnn2C1c1ccc(Cl)cc1` (configuration not stated), the Potency was “inactive”. In the case of `COc1cccc(-c2nc3cc(C)ccc3o2)c1`, the Potency is reported as 0.757 µM (active). `O=C(Nc1ccc(-c2csc(Nc3cccc(C(F)(F)F)c3)n2)cc1)c1cccc(C(F)(F)F)c1` was tested, and the Potency was “inactive”. In the case of `O=C(Nc1c(-c2ccc(F)cc2)nc2ccccn12)c1cccc(F)c1`, the Potency is reported as “inactive”. In the case of `CCCn1c(C2CCCN2c2nc(-c3ccc(OC)cc3)cs2)nc2ccccc21` (configuration not stated), the Potency is reported as “inactive”. `COCCCNC(NC(=O)c1ccc(OC)cc1)C(Cl)(Cl)Cl` (configuration not stated) was tested, and the Potency was “inactive”. `Cn1c(=O)oc2cc(S(=O)(=O)CCC(=O)NCCc3ccc(Cl)cc3)ccc21` was tested, and the Potency was “inactive”. With `Cc1cccc(NC(=O)c2ccc3ccccc3n2)n1` the Potency was 6.01 µM (active). In the case of `COc1ccc(-c2csc(-c3cccs3)n2)cc1OC`, the Potency is reported as 23.9 µM (active). `Cc1sc2ncn(CC(=O)N3CCN(c4ccc(F)cc4)CC3)c(=O)c2c1S(=O)(=O)N1CCN(c2ncccn2)CC1` was tested, and the Potency was “inactive”. With `O=C(Nc1ccccc1)c1ccco1` the Potency was “inactive”. `CCN(CC)S(=O)(=O)c1ccc(N2CCOCC2)c(NC(=O)C(C)Oc2ccc(F)cc2)c1` (configuration not stated) was tested, and the Potency was “inactive”. In the case of `CCCCc1ccc(NS(=O)(=O)c2cccc(C(=O)N3CCCN(C)CC3)c2)cc1`, the Potency is reported as “inactive”. In the case of `COc1ccc(/C=C2\SC(=N)N(c3ccc(F)cc3)C2=O)cc1`, the Potency is reported as “inactive”. In the case of `COc1ccc(Cn2ccc3nc(C)c(C(=O)Nc4ccc(C)c(F)c4)cc3c2=O)cc1`, the Potency is reported as “inactive”. In the case of `Cc1ccc2[nH]c(=O)c(CC(=O)O)c(-c3ccccc3)c2c1`, the Potency is reported as “inactive”. In the case of `O=C(Nc1cc(C(F)(F)F)ccc1Cl)c1ccc2c(c1)CCN2S(=O)(=O)c1ccccc1`, the Potency is reported as “inactive”. With `COc1cc(/C=N\Nc2nc(-c3cccs3)c(NC(C)=O)s2)ccc1O` the Potency was 7.57 µM (active). In the case of `CCOC(=O)c1cnc2c(c(C)nn2CC)c1Cl`, the Potency is reported as “inactive”. `C/C(=N/Nc1nc(-c2ccccc2)c(CC(=O)O)s1)c1ccccc1` was tested, and the Potency was 5.36 µM (active). In the case of `Cc1ccccc1OCc1ccc(-c2nc(C#N)c(N3CCCCC3)o2)o1`, the Potency is reported as “inactive”. In the case of `O=C(CSc1nc(-c2cccc(F)c2)[nH]c1-c1ccccc1)Nc1ccc2c(c1)OCO2`, the Potency is reported as “inactive”. `Cc1nc2ccc(S(=O)(=O)NC(C(=O)NCc3ccccc3Cl)C(C)C)cc2s1` (configuration not stated) was tested, and the Potency was “inactive”. With `O=C(NCc1ccccn1)c1cc(-c2ccccc2Cl)on1` the Potency was 10.7 µM (active). `COc1ccc(Cl)cc1NC(=O)CSc1nc(-c2cccs2)cc(C(F)(F)F)n1` was tested, and the Potency was “inactive”. With `CCCCn1c(N)c(N(CCOC)C(=O)c2oc3ccc(OC)cc3c2C)c(=O)[nH]c1=O` the Potency was “inactive”. In the case of `CN(C)c1nc(-c2cccnc2)nc(-c2ccc(Cl)cc2)c1C#N`, the Potency is reported as “inactive”. `Cc1ccsc1CN(C(=O)c1oc2ccc(Br)cc2c1C)C1CCS(=O)(=O)C1` (configuration not stated) was tested, and the Potency was “inactive”. `O=C(CN1C2=NCCN2c2ccccc21)c1cccs1` was tested, and the Potency was “inactive”. For `COc1ccc(NC(=O)c2ccc(OC)cc2)cc1`, the Potency was 4.78 µM (active). In the case of `C[C@H](NC(=O)c1[nH]cnc1C(=O)Nc1nccs1)c1ccccc1`, the Potency is reported as “inactive”. With `Cc1cccc(NC(=O)Cn2c(C(F)(F)F)nc3ccccc32)c1C` the Potency was “inactive”. `CCOc1ccc(NC(=O)c2cc(C)nc3ccccc23)cc1` was tested, and the Potency was “inactive”. For `CCOc1ccccc1CNC(=O)Nc1cn(CC(C)C)c(=O)c2ccccc12`, the Potency was “inactive”. `O=C(O)c1cc(S(=O)(=O)Nc2ccc3cn[nH]c3c2)ccc1Br` was tested, and the Potency was “inactive”. For `Cc1ccccc1CNC(=O)C1CCCN(S(=O)(=O)N(C)c2ccc(F)cc2)C1` (configuration not stated), the Potency was “inactive”. For `O=c1[nH]c2cc(Br)ccc2n2cccc12`, the Potency was “inactive”. For `Cc1ccc(C(=O)COC(=O)c2cccc(N3C(=O)c4c(C)nc5ccccc5c4C3=O)c2)cc1C`, the Potency was 2.69 µM (active). `CCN(CC)S(=O)(=O)c1ccc(N2CCOCC2)c(NC(=O)c2ccc(=O)n(C)n2)c1` was tested, and the Potency was “inactive”. `CCc1sc(C(=O)N2CCN(CC(=O)Nc3cccc(F)c3)CC2)cc1C` was tested, and the Potency was 13.5 µM (active). In the case of `Brc1cc(Br)c(Oc2cc(Br)c(Br)cc2Br)cc1Br`, the Potency is reported as “inactive”. In the case of `CCC(C)C(N=C1NS(=O)(=O)c2ccccc21)C(=O)N1CCC(C)CC1` (configuration not stated), the Potency is reported as “inactive”. With `Cc1c(C(=O)NCc2ccccc2)cnn1-c1ccccc1` the Potency was “inactive”. For `O=C(CSc1nnc2c(n1)[nH]c1ccccc12)NC1CCCCC1`, the Potency was “inactive”. In the case of `CC(=O)c1c(C)[nH]c(C(=O)OCC(=O)Nc2c(C)n(C)n(-c3ccccc3)c2=O)c1C`, the Potency is reported as “inactive”. In the case of `CCN(CC)C(=O)CSc1ncnc2c1cnn2-c1ccccc1`, the Potency is reported as 16.9 µM (active). For `NC(=O)C1CCN(C(=O)c2cn(-c3ccccc3)nc2-c2cccnc2)CC1`, the Potency was “inactive”. For `O=C1CSC(=S)N1c1ccc(O)cc1`, the Potency was “inactive”.
